# Source: PubChem BioAssay (NCATS)
# Records with an inconclusive call do not appear. Unmarked numbers belong to inactive results. Calls follow the shape of the dose curve; as a rule, active = well fitted inhibition curve with a large enough effect; inconclusive = small, poorly fitted or top-dose-only effect; inactive = flat fitted curve, though single readings scatter.
# Assay: qHTS to identify inhibitors of the type 1 interferon - major histocompatibility complex class I in skeletal muscle: primary screen against the NCATS Pharmaceutical Collection (AID 1347407)
# Settings: human skeletal muscle cells, IFN-b-induced MHC-I HiBiT luminescence, 24 h; series mostly up to 45.9 µM; activity change, negative = inhibition: at the top concentration
# Procedure, shortened: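 Immortalized human myoblasts (C25cl48) with HiBiT knocked into endogenous HLA-B*08:01 were stimulated with 4 ng/ml IFN-beta and treated with compounds (8-point, 1:5, top 46 uM final) for 24 h at 37 C; HiBiT lytic luminescence read.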
# % is scaled to controls: 0 for no effect and ±100 for the full control effect.
row,SMILES,"activity change, negative = inhibition"
1,CCOCCOC(=O)/C=C/c1ccc(OC)cc1,-2.6%
2,O=C(O)c1ccccc1NCCc1ccccc1,-5.48%
3,Nc1ccccc1N,0.973% [at 92.2 µM]
4,O=C(O)c1c(O)c(-c2ccccc2)nc2ccccc12,-9.09%
5,Cc1ccc(N)cc1O,-8.88% [at 92.2 µM]
